In general, inhibition refers to the relative decrease from the control value, in per cent.

In the test the target is Hexose transporter 1 (Plasmodium falciparum) (UniProt O97467). The experiment in a line: ST_JUDE_LEISH: Cytotoxicity at 2uM final concentration against transgenic Leishmania Mexicana promastigotes LmPfHT that are glucose transport deficient and complemented with the Plasmodium falciparum hexose transporter. Activity is measured by DNA content using SYBR green in vitro. The format is functional.
Regarding `O=C(Nc1cccc(CN2CCCN(Cc3ncc[nH]3)CC2)c1)c1cc2ccccc2s1`, the inhibition was determined as 5.48%. On to `COc1ccc(C(=O)C2CCN(CCCCNC(=O)c3ccc(NC(=O)c4cc(Cl)cc(Cl)c4)cc3)CC2)cc1`, for which the inhibition came out at 4.08%. `CC(C)NCc1ccc(-c2ccc(CN3CCCC(c4ccccc4)C3)cc2)c(C(=O)NC2Cc3ccccc3C2)c1` (centres undefined): the inhibition came to 17.4%. Turning to `CCNC(=O)Nc1cccc(-c2cccc(-c3nc4cccc(C)c4[nH]3)c2)c1`, the inhibition was 2.2%.

Take `COc1cc2nc(-c3ccc(Br)cc3)cc(N)c2cc1OC`: the inhibition is 23.6%.

As for `Cc1ccc(-c2nnc3c4ccccc4c(C)nn23)cc1S(=O)(=O)N1CCN(CCO)CC1`, the inhibition was found to be 0.96%. As for `CNCCNCc1ccc(-c2ccc(-c3nc4cccc(C)c4[nH]3)s2)cc1`, the figure is 2.48%; as for `CCCCc1ccccc1NS(=O)(=O)c1ccc(OC)c(N2CCNCC2)c1`, -3.65%. As to `O=C(/C=C/c1ccc(Cl)cc1)NCCCCCN1CCCC(C(=O)Nc2ccc(Cl)c(Cl)c2)C1` (centres undefined), the inhibition was found to be 1.61%. As to `CCNc1cc(C(=O)N[C@@H](Cc2ccccc2)[C@H](O)CNC2(CCC(C)C)CC2)cc(N2CCCCS2(=O)=O)c1`, the inhibition is -0.04%.

With `Nc1cc(-c2cccc(Cl)c2)nn1-c1ccnc2cc(Cl)ccc12`, the inhibition is -0.13%. The result for `Nc1cc(-c2ccc3c(N)nccc3c2)ccc1Cl` reads 2.75%. Regarding `O=C(Nc1ccc(N2CCN(c3ncccc3C(F)(F)F)CC2)nc1)c1cccs1`, the inhibition came out at 3.03%. Turning to `CN(Cc1ccc(C#N)cc1)C1CCN(c2cc(NC(=O)c3ccc(F)cc3)ccn2)CC1`, the inhibition is 2.79%. As for `COc1ccc(NC(=O)NC2CCN(c3ccnc4cc(Cl)ccc34)C2)cc1` (centres undefined), the figure is 2.85%; as for `CCCC1(NC[C@@H](O)[C@H](Cc2ccccc2)NC(=O)c2cc(NCC)cc(N3CCCCS3(=O)=O)c2)CCCCC1`, 0.97%. For `Cc1cc(NCc2ccc(F)cc2)nc2cc(O)ccc12`, the inhibition worked out at 3.64%. For the compound `COc1cc(Cc2cnc(N)nc2N)cc(OC)c1OCCCCC(=O)O`, the inhibition was 0.53%.

In the case of `c1cc(CN2CCC(CCN3CCCCC3)CC2)cc(-c2csc(-c3nc4ccccc4[nH]3)c2)c1`, the inhibition was 8.75%. As for `COc1cccc(C2CCCN(CCCCNC(=O)c3ccc(NC(=O)c4ccc(Cl)cc4)cc3)C2)c1` (centres undefined), the figure is 4.25%; as for `O=C(Cc1cccc(Cl)c1)Nc1cccc(-c2c[nH]c3nc(Nc4cccc(O)c4)ncc23)c1`, 0.22%; as for `N#CCc1ccc(Nc2nccc(Nc3ccc(Oc4ccccc4)cc3)n2)cc1`, 6.97%. The result for `COc1ccc(CNC2CCN(C)CC2)cc1-c1ccc(S(=O)(=O)NCCc2ccccn2)c(F)c1` reads 2.16%; that for `O=C(NCc1cccc(C(F)(F)F)c1)[C@@H]1CCCN1C(=O)c1ccc(O)c(-c2ccc(Cl)c(Cl)c2)c1`, -0.25%.
